According to the supplement of paper PMC6555819:

Test system: VDR:RXRa (NR concentration 270 nM, RXRa partner concentration 90 nM)
Assay: PBM binding z-score (relative to random genomic background probes); higher = stronger binding; sequences stand for … in GC…GCGATTGACAGCGTAGAATGAAGG
Experimental: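 Protein-binding microarray (Agilent 4x180K custom design, double-stranded 60-nt probes: 5' GC cap, 34-nt variable region, 24-nt constant primer region; full probe sequence given). Purified or IVT nuclear receptor:RXRα heterodimers (3:1 NR:RXRα, mostly 270:90 nM) or homodimers were incubated for 1 h in PBS with 2% milk and no ligand, then detected with Alexa488 antibodies. Fluorescence from o1-orientation probes (~5 replicates averaged) was converted to z-scores against 500 random hg19 background probes. Variable regions are seed direct-repeat (DR0–DR5) sites, all their single-nucleotide variants and half-site ablations.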

Sequence	PBM binding z-score
CCGAGTAGTTTACGAGGGGGCATTCAGTGCGAAT	4.03
CAAACTAGGTCAAGAGGTCAAACTCCGCTTCCCG	6.49
CCCACTGGGGCAAAGGTTACCATACTCAGTACGA	1.61
CGAACTAGGACATCCAGGACAGTGAATACATTGA	-0.0982
TCGAGTAGGTTACGGGGGCATCCAGGGATGAAGA	3.51
TCTAGGAGGACACGAAGGTCAGAGCTTTCCAGAG	2.25
GATACAGAGTCAGCTAGAGGCCAGAGTATGGAAA	-0.601
CTATGTAGGTTCAGGGGGTCATTCAGTTTGAAAG	6.91
CGAACTAGGTCACCAGGACAGTGCAGAGGTTGGA	2.28
AATTCAGGGTCACTAGGCCAGAGTAGGTACGAAT	4.79
CAAACTAGGTCACAGAGGTCAAAGTTCGTGCGTA	8.36
CTATGAAGGTTAAGGGGGTCATTCAGTTTGAAAG	7.95
CCGAGTAGATTACGAGGGGGCATTCAGTGCGAAT	3.48
CGTCCAAGGTCAATGCGAGGTCAGTGAAAGCATT	6.22
CGAACTAGGTCTCCAGGACAGTGAAGAGGTTGGA	-0.586
CAACCTAGGTCACGAAAGGTCAAAGTCGAATGAC	7.15
ACTTACGGGTCAACGGGGTTATAGCACGCGTATA	7.87
TCGAGTAGGTTAGGGGGGCATTCAGGGATGAAGA	3.91
AGAATGAGGTTACCAGAGATCAGGGAAACGCTTG	1.72
GCTTACGGGTCAAAGGTTACAGCATGAATAGAAT	5.69

Sequence	PBM binding z-score
CAAACTAGGTCACGAAAGGTCAAATTCGAATGAC	6.93
ACTAGCAGGCCAAGAGTCACTCAAGATTAGTCCG	-0.367
TCGAGTAGGTTACGGGGGCATACAGGGATGAAGA	3.54
CGAACTAGGTCACCAGGACAATGAAGAGGTTGGA	2.21
TCAGATAGGTAAAGGTGAAAGTCGAACGATATGA	0.979
CCTACTGGGCCACGTAAGGTCATTGATTCAGTGA	3.69
AGTCAAAGTTCATCAAGGTAACGTAAGATATGCT	5.55
CGTCCAAGGTCAAGGTGAGTGAAAGAGACTCGAA	4.01
ATATGTAGGTAAGGGTCATTCAGAAAGTAGGGAA	4.1
CGAACTCGGTCAAAGGACAGTGAAAGGCGACGTA	0.208
TATCCTAGGTCAGATCGGGCCAGTATACGCTATA	1.51
CCTTACGGGCCACGAGGTTATAGCACGACGAGCG	0.504
CGTCCAACGTCAGCAGGTCAGTGAAAGCGACGTG	-0.198
CGTCCGAGGTCAATGCTAGGTCAGTGAAAGCATT	5.63
CCGAGTAGGTTACGAGGGGGAATTCAGTGCGAAT	1.7
CATACACGGTCAGCTAGGCCAGAGTAGGGACGGC	-0.0494
CGAACTAGGTCAAAGGACAGTGCAAGGCGACGTA	1.68
CGAACTAGGTCCAAGGACAGTGAAAGGCGACGTA	-0.332
CCGATTAGGTTACGAGGGGGCATTCAGTGCGAAT	5.1
CCTACTGGGCCATACAGAGGTCATTGATCATATG	4.09
